Screening results: PubChem BioAssay, National Center for Advancing Translational Sciences (NCATS)
Only some compounds are listed: those with a hit (about 3.2% of all), similar ones and a draw of the others.
RE007 growth inh: qHTS Assay for Inhibitors of the HIV-1 protein Vpr | S. pombe RE007 Vpr strain, BacTiter-Glo ATP luminescence, 24 h | Potency, µM (doses to about 92.2 µM), without a hit: top-dose activity change, negative = less growth, usual class: inhibitors | actives 0.21% (n = 360,000); active means well fitted falling curve with a large enough effect; inconclusive means small, poorly fitted or top-dose-only effect; inactive means no such curve, though single readings can be large or run the other way; further: nearly all actives have a fitted effect of over 50% in size
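Fission yeast strain RE007, carrying one chromosomally integrated HIV-1 vpr copy, was seeded at OD 0.01 in PMG+AL medium with 23 nL pinned compound. After 24 h at 30 °C and 99% humidity, viability was read by BacTiter-Glo luminescence.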
AmpC no deterg: qHTS Inhibitors of AmpC Beta-Lactamase (assay without detergent); AmpC nitrocefin hydrolysis, absorbance 480 nm, 0.0001% Triton; actives 0.52% (n = 330,000); Potency, µM (doses to about 57.1 µM), without a hit: at the top dose activity change, negative = inhibition, most hits filed as inhibitors; AID 485341, 2010;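 further: plate controls were no compound for no effect and no enzyme for full effect; nearly all actives have a fitted effect of over 20% in size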
Target sequence (P00811 whole entry, looked up): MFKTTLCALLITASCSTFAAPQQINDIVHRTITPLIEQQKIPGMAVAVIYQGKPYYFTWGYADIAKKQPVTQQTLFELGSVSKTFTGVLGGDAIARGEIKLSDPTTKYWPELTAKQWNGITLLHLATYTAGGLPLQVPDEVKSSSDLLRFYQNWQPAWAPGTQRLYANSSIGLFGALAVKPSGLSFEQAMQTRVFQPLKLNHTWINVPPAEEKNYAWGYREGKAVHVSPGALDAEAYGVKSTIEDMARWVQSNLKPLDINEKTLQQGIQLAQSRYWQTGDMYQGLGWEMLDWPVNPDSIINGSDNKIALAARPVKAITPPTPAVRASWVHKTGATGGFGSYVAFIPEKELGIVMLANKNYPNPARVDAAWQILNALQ
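AmpC (5.3 nM in the dispensed reagent) in 20 mM phosphate pH 7.0 with 0.01% (detergent screen) or 0.0001% Triton X-100 was preincubated with compounds for 15 min at room temperature. Nitrocefin was then added from an 800 uM solution, and hydrolysis was followed at 480 nm.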
Sm TGR inh: qHTS Assay for the Inhibitors of Schistosoma Mansoni Peroxiredoxins; Schistosoma mansoni thioredoxin glutathione reductase (TGR), Q962Y6; purified TGR, DTNB reduction, TNB absorbance 405 nm; Potency, µM (highest dose often 114 µM), for inactives: at the highest dose activity change, negative = inhibition, actives largely listed as inhibitors; actives 3% (n = 360,000); AID 485364, 2010; further: nearly all actives have a fitted effect of over 60% in size
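First, TGR (20 nM dispensed) and NADPH were mixed with compound. Second, a 15 min room-temperature incubation followed. Third, further NADPH and then DTNB were added to start the reaction. Finally, TNB absorbance was monitored kinetically.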
AmpC inh detg: qHTS Inhibitors of AmpC Beta-Lactamase (assay with detergent) | P00811 | AmpC hydrolysis of nitrocefin, absorbance 480 nm, 0.01% Triton | Potency, µM (series often up to 114 µM), for the others: top-dose activity change, negative = inhibition, hits mostly inhibitors | actives 0.041% (n = 370,000);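 further: 0% = no-compound wells and -100% = no-enzyme wells; nearly all actives have a fitted effect of over 25% in size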
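AmpC (5.3 nM in the dispensed reagent) in 20 mM phosphate pH 7.0 with 0.01% (detergent screen) or 0.0001% Triton X-100 was preincubated with compounds for 15 min at room temperature. Nitrocefin was then added from an 800 uM solution, and hydrolysis was followed at 480 nm.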
AMA1 RON2 block: qHTS for Inhibitors of AMA1-RON; Towards Development of Antimalarial Drug Lead: Primary Screen | Plasmodium falciparum AMA1 (3D7) - RON2 peptide interaction | AlphaScreen AMA1-biotinylated RON2 peptide binding | Potency, µM (doses to about 58.2 µM), for inactives: at the highest dose activity change, negative = inhibition, usual class: inhibitors | actives 0.2% (n = 360,000);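 further: 0% = vehicle wells and -100% = peptide control; nearly all actives have a fitted effect of over 45% in size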
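AMA1 (3D7) with his tag at 25 nM final met compounds first, then biotinylated RON2 peptide at 25 nM; detection used donor plus acceptor beads, 10 µg/mL apiece, read by AlphaScreen after 30 min at room temperature.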
Numbers without * were called inactive; ? = inconclusive; · = no result given. Unless noted, the call rests on the fitted dose curve; in most records, active means well fitted curve in the direction sought with a large enough effect; inconclusive means small, poorly fitted or top-dose-only effect, or another doubt; inactive means no such curve, though single readings can be large; an effect the other way counts as inactive or inconclusive. Unless noted, on the % scale 0 is the no-effect control and ±100 the full control effect; potency means the concentration at half of the fitted maximal effect.

SMILES	RE007 growth inh	AmpC no deterg	Sm TGR inh	AmpC inh detg	AMA1 RON2 block
COc1cc(NC(=O)CSc2nc3nc(C)c(Cc4ccccc4Cl)c(C)n3n2)cc(OC)c1	·	·	-1%	-4%	·
COc1ccc(NS(=O)(=O)c2c(F)cccc2F)cc1S(=O)(=O)N1CCOCC1	22%	-17%	40µM*	-4%	0%
CC(O)(c1cccc(F)c1)c1nc(-c2cccc(C(F)(F)F)c2)cs1 (centres undefined)	35µM*	·	·	·	4%
CC1=C(C(=O)O)N2C(=O)C(NC(=O)CCCC(=O)O)C2SC1 (centres undefined)	?	2%	11%	-3%	39%
COCCNC(=O)c1ccc(CS(=O)(=O)c2ccccc2OC)o1	11%	-4%	32µM*	2%	-5%
NC(=O)c1c(NC(NC(=O)c2ccco2)C(=O)c2ccc(Cl)cc2)sc2c1CCCC2 (centres undefined)	4%	-8%	32µM*	-11%	0%
CC(=O)NCCNc1nc2c(-c3cccc(C)c3)nnn2c2ccc(Cl)cc12	·	·	4%	9%	·
COc1ccc(C(CCN2CCOCC2)c2c(O)cc(OC)cc2OC)cc1 (centres undefined)	-4%	14%	-13%	6%	-5%
Cc1ccc(S(=O)(=O)Nc2cccc(-c3ccc(N4CCCCCC4)nn3)c2)cc1	0%	0.71µM*	0%	-13%	-11%
Cc1cccc(NC(=O)c2ccc(F)c(S(=O)(=O)NCc3ccco3)c2)c1	2%	-16%	28µM*	-3%	6%
COc1cc(NC(=O)c2cnc3c(-c4ccc(F)cc4)c(C)nn3c2C)cc(OC)c1	·	·	-10%	2%	·
O=C1CN(C(=O)COC(=O)/C=C/c2ccco2)c2ccccc2N1	25%	-29%	?	-2%	1%
CN(C)c1ccc(-n2cccc2)cc1	-18%	-5%	-1%	-1%	20µM*
O=C(CCn1cccc1)Nc1cccc(F)c1	-12%	-10%	35µM*	-3%	-9%
CCc1ccc(-c2cc(C)no2)cc1S(=O)(=O)NCc1ccc(OC)cc1	·	·	12%	3%	·
O=C(CCS(=O)(=O)c1nc(-c2cccs2)cc(C(F)(F)F)n1)Nc1cc(Br)ccc1O	·	·	18µM*	4%	·
O=C(c1cnc(N2CCCCC2)c2ccccc12)N1CCN(c2ccc(Cl)cc2)CC1	·	·	-4%	-9%	·
O=C(Nc1ccc(NC(=O)c2cccs2)cc1)c1ccc(Br)cc1	·	·	-7%	-7%	·
COc1ccc(OC)c(/C=C(\C#N)c2nc(-c3ccc(F)cc3)cs2)c1	·	·	8%	2%	·
Cc1cc(O)c(C(=O)/C=C/c2ccccc2Br)c(=O)o1	-1%	13µM*	-32%	-15%	55%
Cc1cccc(Nc2nc3c(s2)CCCC3)c1	25µM*	-23%	-10%	2%	-11%
COc1ccc(-c2csc3ncnc(Nc4ccc(OC)cc4OC)c23)cc1	·	·	-1%	-4%	·
CCCCC(=O)Nc1sc2c(c1-c1nc3ccccc3s1)CCN(C(C)=O)C2	·	0.5µM*	-25%	?	·
COc1cccc(NC(=O)CSc2nnc(NC(=O)NC3CCCCC3)s2)c1	·	·	5%	-2%	·
CC(=O)Oc1c(C)cc(O)c2ccccc12	·	-31%	40µM*	?	·
SMILES	RE007 growth inh	AmpC no deterg	Sm TGR inh	AmpC inh detg	AMA1 RON2 block
Cc1ccc(S(=O)(=O)NCC(=O)N(CC(=O)NCc2ccco2)Cc2ccc(F)cc2)cc1	3%	-7%	3%	6%	-2%
COc1cc(/C=N/c2oc(C)c(C)c2C#N)cc(Br)c1O	14%	-11%	11µM*	?	10%
Oc1c(Cl)cc(Cl)cc1/C=N/NC(=S)NC1CC2C=CC1C2 (centres undefined)	18%	8.9µM*	-8%	-1%	-12%
CCSc1nnc([C@H](Cc2ccccc2)NC(=O)OC(C)(C)C)o1	-3%	3%	4%	1%	12%
CC(=O)c1ccc(NC(=O)COc2ccccc2-c2nc(C)no2)cc1	·	·	-17%	-4%	·
Oc1c(Cl)cc(Cl)cc1C1=NNC(c2ccc(Cl)cc2)C1 (centres undefined)	1%	?	3.2µM*	-14%	59%
Oc1cccc(CN2CCOCC2)c1O	-28%	·	·	·	?
Cc1ccc(S(=O)(=O)Cn2nnnc2C(C(C)C)N2CCN(Cc3ccco3)CC2)cc1 (centres undefined)	-2%	38%	3%	?	4%
CCCSc1nc2c(cnn2-c2ccc(Cl)cc2)c(=O)[nH]1	11%	-15%	0%	?	-8%
Cc1ccc2cc(COC(=O)c3ccco3)c(=O)[nH]c2c1	-11%	-29%	45µM*	-1%	0%
COc1ccc(OC)c(CCNC(=O)c2sc3nc4n(c(=O)c3c2C)CCC4)c1	9%	166%	13%	4%	0%
O=C1c2oc3ccc(Cl)cc3c(=O)c2C(c2ccco2)N1CCN1CCOCC1 (centres undefined)	-8%	157%	35µM*	-6%	9%
COc1ccc(C(=O)OCCc2cc3ccccc3c(=O)o2)cc1	-10%	3%	?	-5%	20%
CC(=O)n1cc([C@H]2C=C(C(=O)N3CCN(Cc4ccccc4)CC3)O[C@@H](OCc3ccc(CO)cc3)C2)c2ccccc21	-2%	184%	18µM*	0%	?
CC(=O)c1ccc(NC(=O)CCCSc2nc(-c3ccco3)cc(C(F)(F)F)n2)cc1	·	·	0%	3%	·
Cc1nc(NS(=O)(=O)c2ccccc2)sc1NC(=O)OCCN(C)C	18%	-19%	32µM*	2%	8%
O=c1[nH]c(=O)n(-c2cccc(Cl)c2)c(O)c1/C=N/c1ccccn1	17%	-35%	79µM*	-14%	11%
N#C/C(=C\c1ccc(F)cc1)C(=O)NCC1CCCO1 (centres undefined)	·	·	3%	21%	·
CC(C)c1ccc(NC(=O)c2cnc3sc(N4CCOCC4)nn3c2=O)cc1	·	·	-7%	8%	·
CCC(C)NC(=O)C(Cc1ccccc1)n1cccc1 (centres undefined)	1%	0.5µM*	-25%	?	-12%
